Here are results for 40 molecules from PubChem BioAssay AID2313 (Broad Institute, 2010).

The structures appear in SMILES notation. The campaign covered roughly 22,000 compounds. About 460 (2.1%) were called active. About 2% were inconclusive and are not listed. The list comes from a sample in which actives are over-represented; it also holds similar structures and randomly drawn compounds. A number with no mark means an inactive call.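 The calls were made as follows: active = mean inhibition across valid replicates above about 65% (limit read from the data); inconclusive = mean under the limit, yet half or more replicates past it; inactive = the rest.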

In general, inhibition refers to the relative decrease from the control value, in per cent.

A short description of this experiment: Hedgehog pathway signaling inhibitors, primary screen, luminescence, Shh-LIGHT2 cells, Gli-luciferase (AID 2313).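 Also: pathway switched on by Shh-conditioned medium diluted 1 in 25 in low serum.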 Conditions: Shh-LIGHT2 Gli-luciferase reporter, 30 h; active compounds read high.
For `Cc1ccc(OCc2n[nH]c(=S)n2C2CCCCC2)c2c1CCC2`, the inhibition was 9.84%.

For the molecule `O=C1C2CC3CC1CC(C(=O)O)(C3)C2`, the inhibition was -15.4%.

Take `C[C@H]1CN([C@@H](C)CO)C(=O)Cc2cc(NS(=O)(=O)c3cccs3)ccc2O[C@H]1CN(C)Cc1ccncc1`: the inhibition was -17.7%.

On to `O=C(Cn1c(=O)n(-c2ccccc2)c(=O)c2cc(-c3ccccc3)sc21)c1cccs1`, for which the inhibition is -31.1%.

Turning to `COc1cc(/C=C2\Oc3cc(O)cc(O)c3C2=O)ccc1O`, the inhibition is 3.42%.

For `CC(C)NC(=O)N(C)C[C@H]1Oc2c(NS(=O)(=O)c3cccs3)cccc2C(=O)N([C@H](C)CO)C[C@H]1C`, the inhibition was -35.4%.

Regarding `C[C@@H]1CN([C@H](C)CO)C(=O)Cc2cc(NC(=O)CCCN(C)C)ccc2O[C@H]1CN(C)CC1CCCCC1`, the inhibition was 18.8%.

As to `Cc1ccc(NC(=O)C2C3C=CC(C3)C2C(=O)O)cc1` (stereo not given), the inhibition was -27.3%.

Consider `Cc1noc(C)c1NC(=O)Nc1ccc2c(c1)C(=O)N([C@H](C)CO)C[C@@H](C)[C@@H](CN(C)C(=O)NC(C)C)O2`, for which the inhibition is -44%.

Turning to `CC[N+]1=C(C)C(C)(C)c2cc(-c3ccccc3)ccc21`, the inhibition was 32.5%.

Regarding `Cc1noc(C)c1S(=O)(=O)Nc1ccc2c(c1)CC(=O)N([C@H](C)CO)C[C@@H](C)[C@@H](CN(C)Cc1ccncc1)O2`, the inhibition is 48%.

`Cc1ccc(S(=O)(=O)N(C)C[C@@H]2Oc3c(NC(=O)Nc4ccccc4)cccc3C(=O)N([C@H](C)CO)C[C@H]2C)cc1`: the inhibition was -14.6%.

As for `C[C@H]1CN([C@@H](C)CO)C(=O)Cc2cc(N(C)C)ccc2O[C@@H]1CN(C)Cc1ccc(-c2ccccc2)cc1`, the inhibition is 33.2%.

Regarding `CCOC(=O)c1nnn2c1nc(N1CCN(c3ccccc3)CC1)c1ccccc12`, the inhibition is 37.6%.

`COc1ccc(CN(C)C[C@H]2OCCCC[C@@H](C)Oc3ccc(NC(=O)Nc4cccc5ccccc45)cc3C(=O)N([C@H](C)CO)C[C@@H]2C)cc1`: the inhibition is 17.8%.

Turning to `C[C@H](CO)N1C[C@H](C)[C@H](CN(C)S(=O)(=O)c2cccs2)Oc2ccc(NC(=O)Nc3ccccc3)cc2C1=O`, the inhibition is -3.56%.

For the molecule `Cc1noc(C)c1NC(=O)Nc1ccc2c(c1)C(=O)N([C@H](C)CO)C[C@H](C)[C@H](CN(C)Cc1ccncc1)OCCCC[C@@H](C)O2`, the inhibition was 0.0543%.

With `C[C@H]1CN([C@@H](C)CO)C(=O)c2cccc(NS(=O)(=O)c3ccc(F)cc3)c2O[C@@H]1CN(C)Cc1ccncc1`, the inhibition is 3.57%.

Consider `Cc1ccc(S(=O)(=O)Nc2ccc3c(c2)C(=O)N([C@@H](C)CO)C[C@H](C)[C@@H](CN(C)CC2CC2)O3)cc1`, for which the inhibition was 11.4%.

On to `CCCN(C)C[C@@H]1OCCCC[C@@H](C)Oc2ccc(NC(=O)CCCN(C)C)cc2C(=O)N([C@H](C)CO)C[C@@H]1C`, for which the inhibition is -7.4%.

Turning to `Cc1cc(C)n2nc(-c3ccc(C(C)(C)C)cc3)cc2n1`, the inhibition was -92.6%.

On to `Cc1ccc(S(=O)(=O)Nc2cccc3c2O[C@H](CN(C)S(=O)(=O)c2cn(C)cn2)[C@H](C)CN([C@H](C)CO)C3=O)cc1`, for which the inhibition was 21.4%.

Regarding `Cc1ccc(NC(=O)CC(=O)Nc2ccc(C)cc2)cc1`, the inhibition is -21.5%.

On to `CC(C)NC(=O)Nc1ccc2c(c1)CC(=O)N([C@H](C)CO)C[C@H](C)[C@H](CN(C)Cc1ccc3c(c1)OCO3)O2`, for which the inhibition was -12.2%.

As to `Cc1ccc(S(=O)(=O)N(C)C[C@@H]2Oc3c(NC(=O)C4CC4)cccc3C(=O)N([C@H](C)CO)C[C@H]2C)cc1`, the inhibition was -12.6%.

For the molecule `C[C@H](CO)N1C[C@H](C)[C@@H](CN(C)S(=O)(=O)c2ccc(Cl)cc2)Oc2ccc(NS(=O)(=O)c3cn(C)cn3)cc2C1=O`, the inhibition is 25.4%.

With `Oc1ccc(-n2cccc2)cc1`, the inhibition is 30.8%.

In the case of `C[C@H]1CN([C@@H](C)CO)C(=O)Cc2cc(NS(=O)(=O)c3cn(C)cn3)ccc2O[C@H]1CN(C)C(=O)Nc1ccc(F)cc1`, the inhibition is 6.67%.

For the molecule `C[C@H]1CN([C@@H](C)CO)C(=O)Cc2cc(NS(=O)(=O)c3cn(C)cn3)ccc2O[C@@H]1CN(C)C(=O)Nc1ccc2c(c1)OCO2`, the inhibition was 2.02%.

Take `CC[C@]1(O)C[C@@H]2CN(CCc3c([nH]c4ccccc34)[C@@](C(=O)OC)(c3cc4c(cc3OC)N(C)[C@H]3[C@@](O)(C(=O)OC)[C@H](OC(C)=O)[C@]5(CC)C=CCN6CC[C@]43[C@@H]65)C2)C1`: the inhibition was 88.5% (active).

As to `C[C@H]1CN([C@@H](C)CO)C(=O)c2cccc(NC(=O)c3ccncc3)c2O[C@H]1CN(C)C`, the inhibition is -21.4%.

For the molecule `O=C(Oc1ccc(Cl)cc1)c1csc(C2COc3ccccc3O2)n1` (stereo not given), the inhibition was -8.84%.

`CNC[C@H]1Oc2ccc(NS(=O)(=O)c3ccc(F)cc3)cc2CC(=O)N([C@H](C)CO)C[C@H]1C`: the inhibition is -2.19%.

`CCC/C=C/C=C/C1CC(O)C(O)C1C(=O)O` (stereo not given): the inhibition is -18%.

`O=C(NCCN1CCCCC1)Nc1cccc(Cl)c1`: the inhibition is 20.6%.

With `CCCC(=O)Nc1ncnc2c1ncn2C1O[C@@H]2COP(=O)(O)O[C@H]2[C@H]1OC(=O)CCC` (stereo not given in full), the inhibition was -62.8%.

Turning to `NC(=S)c1cnn2c(C(F)(F)F)cc(C(F)(F)F)nc12`, the inhibition was -19.5%.

For `Cc1ccc(S(=O)(=O)N(C)C[C@@H]2Oc3ccc(NS(=O)(=O)c4cn(C)cn4)cc3C(=O)N([C@@H](C)CO)C[C@H]2C)cc1`, the inhibition is -8.67%.

Take `C[C@H](CO)N1C[C@H](C)[C@H](CN(C)C(=O)NC2CCCCC2)Oc2c(NC(=O)C3CC3)cccc2C1=O`: the inhibition is -11.9%.

Take `C[C@@H]1CN([C@@H](C)CO)C(=O)c2cccc(NC(=O)c3cnccn3)c2O[C@H]1CN(C)S(=O)(=O)c1cccs1`: the inhibition was 36.2%.
